Compounds without any hit were thinned out: in the full panel of roughly 83,000, 20% have a hit.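 96-well plates, one dose, 48 hours. Percent growth reported; active if below 10.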 The source made the active and inactive calls.
These compounds were tested on KM12 colon (assay: NCI-60 one-dose screen, 48 h (100 = growth as untreated, 0 = no growth, -100 = all killed)). Settings: 10 µM unless noted.
Description: Growth inhibition of the KM12 human tumor cell line is measured as a screen for anti-cancer activity. Cells are grown in 96 well plates and exposed to the test compound for 48 hours. Compounds are tested at a single concentration, which is 10^-5 M for most compounds. The reported endpoint is percent growth (GI% or GIPRCNT), where numbers from 0 - 100% represent growth inhibition, and numbers from -100% - 0 represent cell death. For example, a value of 40 represents 60% growth inhibition. A value of 0 means no net growth occurred over the course of the experiment. A value of -40 indicates 40% of cells at the beginning of the experiment died by the end of the experiment. A value of -100 means all cells are dead at the end of the experiment.
NCI-60 Human Tumor Cell Lines Screen was performed using the standard one-dose NCI protocol, which is described in more detail at https://dtp.cancer.gov/discovery_development/nci-60/default.htm.
Compounds with GIPRCNT values below 10 were considered active. Activity score was based on GIPRCNT using the following formula: […]
Score is 0 for GIPRCNT values of 100 or above, 50 for GIPRCNT values of 0, and 100 for GIPRCNT values of -100.
In the case of `C/C(=C(/c1ccc(O)cc1)c1ccc(OCCN2CCCC2)cc1)c1ccc(Cl)cc1`, the growth is reported as 46.5% (inactive). In the case of `CC1CCN(S(=O)(=O)c2ncsc2-c2ccccc2)CC1`, the growth is reported as 94.8% (inactive). For `C(=C(\C1=NCCN1)n1cnc2ccccc21)/c1ccc2ccccc2c1`, the growth was 69.2% (inactive). For `CCCCCCNC(=O)Oc1ccc(/C(=C(/C)c2ccc(OC)cc2)c2ccc(OCCN3CCCC3)cc2)cc1`, the growth was 82% (inactive). `CN1C(=O)/C(=C/C=C/c2ccco2)SC1=S` was tested, and the growth was 91.3% (inactive). For `C=CCn1c(SCC(=O)Nc2cccc(C(=O)/C=C/c3cc(OC)c(OC)c(OC)c3)c2)nc2ccccc2c1=O`, the growth was 46.3% (inactive). For `CS(=O)(=O)c1ccc2c(c1)c1c(n2S(=O)(=O)c2ccc(Cl)cc2)CCCC1`, the growth was 29.3% (inactive). `O=C(Cn1cc(CN2C(=O)c3ccc([N+](=O)[O-])cc3C2=O)nn1)Nc1ccccc1Br` was tested, and the growth was 102% (inactive). For `CC[C@H](C)[C@H]1NC(=O)[C@@H]([C@H](O)C(C)C)NC(=O)[C@@H](C)N(C)C(=O)[C@H](C)N(C)C(=O)[C@H](CC(C)C)NC(=O)[C@H](CC(C)C)N(C)C(=O)[C@H](C)N(C)C1=O`, the growth was 16% (inactive). In the case of `O=C1NC(=O)/C(=C/c2ccc(OCc3cc4ccccc4nc3Cl)cc2)S1`, the growth is reported as 100% (inactive). With `Cc1ccc(Cc2cnc(NC(=O)/C(C#N)=C/c3ccc(-c4ccc(Cl)cc4)o3)s2)cc1` the growth was 90.4% (inactive). With `O=C(CCCCCCN1CC(=O)N2[C@@H](c3cc(F)cc(F)c3)c3[nH]c4ccccc4c3C[C@H]2C1=O)NO` the growth was 69.7% (inactive). `COc1ccc(-c2cc(-c3cccc4ccccc34)n3c(n2)nc2ccccc23)cc1OC` was tested, and the growth was 68.1% (inactive). For `Cc1nn(-c2ccccc2)c2nc(CCl)[nH]c(=O)c12`, the growth was 53.3% (inactive). In the case of `O=c1c2ccccc2nc(COc2ccccc2)n1/N=C/C=C/c1ccccc1`, the growth is reported as 111% (inactive). `Oc1ccc(CSc2nnc(-c3cnccn3)n2-c2ccccc2)c2cccnc12` was tested, and the growth was 18.9% (inactive). In the case of `CCCCSc1nnc(-c2ccc(-c3ccc(Cl)cc3)nc2C)o1`, the growth is reported as 103% (inactive). With `CCN1CCN(c2cc(C(=O)Nc3nc4ccc(Oc5ccnc(C(=O)NC)c5)cc4s3)cc(C(F)(F)F)c2)CC1` the growth was 56.9% (inactive). For `COc1cc(O)c2c(c1)[C@H]1O[C@@H]1C[C@H](O)[C@H](O)C(=O)/C=C\C[C@H](C)OC2=O`, the growth was 90.4% (inactive). `N/C(=N\c1nc2ccc([N+](=O)[O-])cc2s1)C(Cl)(Cl)Cl` was tested, and the growth was 37.6% (inactive). For `C/C(=C(/C)C1CC1CCN(C(=O)c1ccccn1)S(=O)(=O)c1ccc(C)cc1)C1CCCCC1` (stereo not given), the growth was 98.6% (inactive). For `CCN(CC)Cc1c(-c2cccc(OC(F)(F)F)c2)[nH]c2ccc(N3CCCC3)cc2c1=O`, the growth was 95.9% (inactive). In the case of `NC(=O)c1c(NC(=O)c2cccc(OC(F)(F)F)c2)sc2c1CCC(=O)C2`, the growth is reported as 31.4% (inactive). For `CCc1ccc(NC(=O)N[C@@H](Cc2cccc(F)c2)C(=O)N[C@@H]2C(=O)N3CCC[C@H]3C(=O)N3CCCC[C@H]3C(=O)N[C@@H](CO)C(=O)N3C[C@H](C)C[C@H]3C(=O)O[C@H]2C)c(F)c1`, the growth was 37.8% (inactive). With `Cc1csc(Nc2cccc(Nc3nc(C)cs3)c2)n1` the growth was 87.8% (inactive). In the case of `CC(C)=CCc1c(O)c(CC=C(C)C)c2c(c1O)C(=O)C1=C[C@@H]3C[C@H]4C(C)(C)O[C@@](C/C=C(\C)C(=O)O)(C3=O)[C@@]14O2`, the growth is reported as -18.4% (active). `O=C(/C=C1\C=CN(CCCCO)c2ccccc21)n1ccc2ccccc21` was tested, and the growth was 100% (inactive). `O=C(Nc1cc(Cl)cc(Cl)c1)Nc1nc2ccc([N+](=O)[O-])cc2s1` was tested, and the growth was 3.63% (active). `CCc1ccc(NC(=O)N[C@@H](Cc2cccc(C)c2)C(=O)N[C@@H]2C(=O)N3CCC[C@H]3C(=O)N3CCCC[C@H]3C(=O)N[C@@H](CO)C(=O)N3C[C@H](C)C[C@H]3C(=O)O[C@H]2C)c(F)c1` was tested, and the growth was 37.6% (inactive). `O=C(Nc1cccc(Cl)c1)Nc1nc2ccc(-c3cccc4ccccc34)cc2s1` was tested, and the growth was 23% (inactive). In the case of `CC(C)(C)CC(C)(C)n1nnnc1C(Nc1ccccc1)c1cc2cccc3ccc4cccc1c4c32` (stereo not given), the growth is reported as 86.7% (inactive). For `O=C(CSc1nnc(-c2cccs2)n1-c1ccccc1)Nc1ccc(F)cc1`, the growth was 94.1% (inactive). In the case of `COc1ccc(NC(=O)Cn2cc(CN3C(=O)c4ccc([N+](=O)[O-])cc4C3=O)nn2)cc1`, the growth is reported as 106% (inactive). `CN1CCN(c2nc(-c3csc(-c4ccncc4)n3)cc3ccccc23)CC1` was tested, and the growth was 62.6% (inactive). `Cc1ccc(Nc2ncnc3c2c(C)nn3-c2ccc([N+](=O)[O-])cc2)cc1` was tested, and the growth was 81.2% (inactive). For `COCCC[C@H]1O[C@@](O)([C@H](C)[C@@H]2CC(OC)C(O)/C=C(C)/C=C(C)/C=C(\C)C(OC3O[C@@H](C)[C@H](O)C(O)[C@@H]3O)C(C)/C=C(C)/C=C(OC)/C=C(\C)C(=O)O2)C(OC)C(O)[C@]1(C)O[C@H]1C[C@@H](O)[C@H](O[C@H]2C[C@](C)(O)[C@H](O)C(C)O2)C(C)O1` (stereo not given in full), the growth was 66.5% (inactive). With `CCOC(=O)c1ccc(N/C=C/C(=O)c2ccccc2)cc1` the growth was 98.5% (inactive). For `Cn1cc(-c2nn3cc(-c4cccnc4)nc3s2)c2ccccc21`, the growth was 29.6% (inactive). `CCOC(=O)CC(=O)CSC1=NC2C(NN1)N(C)C(=O)N2C` (stereo not given) was tested, and the growth was 101% (inactive). In the case of `COCCOc1ccc(-c2csc(NC(=O)CN3CCN(CCO)CC3)n2)cc1NS(=O)(=O)c1cccc2c(N(C)C)cccc12`, the growth is reported as 97.4% (inactive).

From PubChem BioAssay (NCI)
